Sfp inh = qHTS Assay for Inhibitors of Bacillus subtilis Sfp phosphopantetheinyl transferase (PPTase). 4'-phosphopantetheinyl transferase ffp (Bacillus subtilis), Q9F4F7. 310,000 compounds, 3.5% hits. Potency, µM, usual class: inhibitors. Biochemical Sfp PPTase activity, qHTS;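 also: the enzyme is Sfp with the accession as filed and its product quenches rhodamine fluorescence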
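Fluorescence-quenching assay: 15 nM Sfp-PPTase preincubated 15 min at room temperature with compound, then 5 uM rhodamine-CoA and 12.5 uM BHQ-2-labelled YbbR peptide added. Fluorescence (ex 525/em 598 nm) read at start and after 30 min; difference gives rate.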
BAZ2B inh = qHTS Assay for Inhibitors of BAZ2B | Bromodomain adjacent to zinc finger domain protein 2B (Homo sapiens), Q9UIF8 | AlphaScreen BAZ2B-H3K14Ac peptide displacement | Potency, µM (top dose mostly 114 µM), actives largely listed as inhibitors | 360,000 compounds, 4.4% hits | AID 504333, 2011; also: nearly all actives have a fitted effect of over 60% in size
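Compounds, titrated to a top concentration of 110 uM, were incubated 30 min at room temperature with preformed BAZ2B/acetyl-K14 H3 peptide complex (50 nM each). Proximity signal was measured by AlphaScreen after 20 min with beads.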
JMJD2A Tudor inh = qHTS Assay for Inhibitors of JMJD2A-Tudor Domain; 390,000 compounds, 4.4% hits; AlphaScreen JMJD2A-Tudor / H3K4me3 peptide binding; Potency, µM (titrated, usually from 114 µM), hits mostly inhibitors; Lysine-specific demethylase 4A (Homo sapiens), O75164; AID 504339, 2011; also: nearly all actives have a fitted effect of over 50% in size
G9a block = qHTS Assay for Inhibitors of Histone Lysine Methyltransferase G9a; G9a H3K9 monomethylation, AlphaScreen, 2 h; Potency, µM (highest dose often 102 µM), usual class: inhibitors; 350,000 compounds, 8.8% hits; Histone-lysine N-methyltransferase EHMT2 (Homo sapiens), Q96KQ7; also: nearly all actives have a fitted effect of over 75% in size
Target sequence (Q96KQ7 913-1193 limits assumed): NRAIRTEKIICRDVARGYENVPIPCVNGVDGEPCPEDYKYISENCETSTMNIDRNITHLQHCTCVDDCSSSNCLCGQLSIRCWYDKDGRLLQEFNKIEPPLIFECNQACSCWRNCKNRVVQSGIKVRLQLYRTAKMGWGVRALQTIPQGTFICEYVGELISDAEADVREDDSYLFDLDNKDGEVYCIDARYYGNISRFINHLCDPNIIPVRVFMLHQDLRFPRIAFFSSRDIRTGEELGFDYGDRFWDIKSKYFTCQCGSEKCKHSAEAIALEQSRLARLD
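G9a (20 nM) was preincubated 15 min with compound, then reacted 2 h at room temperature with 500 nM biotin-H3K9 peptide and 20 µM SAM. Monomethyl-H3K9 detected by AlphaScreen using anti-H3K9me1 antibody.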
HP1b binding inh = HTS for Inhibitors of HP1-beta Chromodomain Interactions with Methylated Histone Tails; Chromobox protein homolog 1 (Homo sapiens), P83916; 390,000 compounds, 0.56% hits; AlphaScreen HP1-beta / biotin-H3K9me3 peptide binding; Potency, µM (doses to about 114 µM), actives largely listed as inhibitors; also: nearly all actives have a fitted effect of over 70% in size
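Compound inhibition of the preformed complex between 50 nM HP1-beta and 50 nM biotinylated H3K9me3 peptide was read by AlphaScreen. Buffer was PBS pH 7.4 with 0.01% Tween-20. Incubations ran 30 min at room temperature, with 10 ug/mL donor/acceptor beads.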
Numbers stand for hits; - = inactive; ? = inconclusive; . = no result given; [ ] = another dose, or the depositor's remark. The list is not random: actives were taken first. Their share in the collection is about 12%. Calls follow the shape of the dose curve; as a rule, active = well fitted curve in the direction sought with a large enough effect; inconclusive = small, poorly fitted or top-dose-only effect, or another doubt; inactive = no such curve, though single readings can be large; an effect the other way counts as inactive or inconclusive.

SMILES | Sfp inh | BAZ2B inh | JMJD2A Tudor inh | G9a block | HP1b binding inh
CC(=O)N1N=C(c2ccc(C)o2)CC1c1cccc(F)c1 (stereo not drawn) | 40µM | - | - | . | ?
COc1ccc(C/C(C)=N/NC(=S)Nc2ccc(Cl)cc2)cc1 | ? | - | - | 7.1µM | -
Cc1ccc(S(=O)(=O)NCCC2(C(C)C)CCOC(C)(C)C2)cc1 (stereo not drawn) | - | - | - | -[2.33 µM] | -
CCCCN1CC(Br)C(=O)NC1=O (stereo not drawn) | . | . | - | . | -
COc1cc(Nc2nc3ccccc3nc2NS(=O)(=O)c2ccc([N+](=O)[O-])cc2)cc(OC)c1OC | - | 7.94µM | ? | . | -
CCNC(=S)Nc1ccc(N(c2ccccc2)C(C)C)cc1 | ? | - | ? | ? | -
N#CC1=C(N)OC2=C(C(=O)CC(c3ccco3)C2)C1c1ccc(OCc2c(F)cccc2Cl)cc1 (stereo not drawn) | - | 71µM | ? | -[0.501 µM] | -
COc1ccc(NC(=O)c2ccc(NC(=O)c3ccncc3)cc2)cc1 | - | - | - | - | -
COc1ccc(CCNc2oc(/C=C/c3cc(OC)c(OC)c(OC)c3)nc2C#N)cc1OC | . | - | - | - | -

Screening data from PubChem.
